About 780 (0.39%) of roughly 200,000 compounds were called active. The full list was thinned out, with actives kept by preference. A number with no mark means an inactive call. No stated cut-off is given here; in the data, active means TR-FRET ratio above about 2000; inactive means the rest.

The assay is described as follows: TR-FRET signal artefacts, primary screen, artefact control for PPARgamma SRC-2 agonist project, biochemical (AID 1049). Particulars: TR-FRET artefact counter-screen; at 8 µM; hits give high values. (In general: Time-resolved FRET reads energy transfer from a long-lived donor to a nearby acceptor.)
Regarding `COc1ccc(C2C(C#N)=C(N)N(c3ncn[nH]3)C3=C2C(=O)CCC3)cc1` (centres undefined), the TR-FRET ratio was 1620.

`CN(C)c1ccnc(Oc2ccc(F)cc2)c1C#N`: the TR-FRET ratio is 1800.

With `COc1cc(C2C(C(=O)c3ccc(C)o3)=C(O)C(=O)N2CCc2ccccc2)ccc1O` (centres undefined), the TR-FRET ratio was 1530.

With `O=C(O)CC/C(=N\NC(=O)c1ccc(F)cc1)c1ccc(Br)cc1`, the TR-FRET ratio is 1580.

In the case of `Cc1cc(=O)[nH]c(SCC(=O)N2c3ccccc3CC2C)n1` (centres undefined), the TR-FRET ratio is 1610.

Turning to `CN(CC(=O)N1CCN(c2ccccc2)CC1)S(=O)(=O)c1cccs1`, the TR-FRET ratio was 1460.

Consider `COc1cccc(NC(=O)CN(C)C(C)C(=O)Nc2ccc(C#N)cc2)c1` (centres undefined), for which the TR-FRET ratio was 1560.

Turning to `Cc1cc2ccccc2n1CCNC(=O)COc1ccc2ccccc2c1`, the TR-FRET ratio was 3050 (active).

In the case of `CCC(c1nnnn1C1CCCC1)N(Cc1cccs1)Cc1cc2cccc(C)c2[nH]c1=O` (centres undefined), the TR-FRET ratio is 1590.

On to `Cc1n[nH]c(=S)n1/N=C/c1ccc(Br)o1`, for which the TR-FRET ratio is 1670.

As to `O=c1[nH]cnc2c1c(-c1ccccc1)cn2-c1ccc(F)cc1`, the TR-FRET ratio is 1650.

As for `CCc1ccc(CN(C)Cc2nc(Cc3ccccc3)no2)nc1`, the TR-FRET ratio was 1650.

`CN1CCN(/N=C/c2ccc(C#N)cc2)CC1`: the TR-FRET ratio was 1460.

`O=C(COC(=O)c1c2c(nc3ccccc13)CCCC2)c1ccc(Br)s1`: the TR-FRET ratio was 2060 (active).

With `CC(=O)c1ccc(-n2nnnc2SCC(=O)N2CCN(C(=O)c3ccco3)CC2)cc1`, the TR-FRET ratio was 1580.

Turning to `COc1ccc2c(Cl)c(C(=O)NCc3ccco3)sc2c1`, the TR-FRET ratio was 1570.

For `COc1ccc(/C(O)=C2\C(=O)C(=O)N(Cc3ccco3)C2c2ccc(OC)cc2OC)cc1` (centres undefined), the TR-FRET ratio is 1620.

Regarding `O=C(c1ccncc1)c1ccc([N+](=O)[O-])cc1`, the TR-FRET ratio is 1700.

Take `COc1cc2c(cc1OC)C(C(C)C)=NC(C)(C)C2`: the TR-FRET ratio is 1430.

`O=C(N1CCCCC1)N1CCN(C(=O)N2CCCCC2)CC1`: the TR-FRET ratio is 1520.

For the molecule `COc1ccc(NC(=O)CN2C(=O)CSC2=O)cc1`, the TR-FRET ratio was 1580.

Take `Cc1ccc(CNC(=O)COc2ccc3c(c2)CCC3)cc1`: the TR-FRET ratio is 1560.

For the molecule `CCN(C(=O)COC(=O)c1c(NC(C)=O)sc(C)c1C)C1CCS(=O)(=O)C1` (centres undefined), the TR-FRET ratio is 1610.

Regarding `O=C(/C=C/c1ccc(Cl)cc1Cl)NCc1ccco1`, the TR-FRET ratio is 1530.

With `CN(C)C(CNC(=O)c1cccc(C#N)c1)c1ccco1` (centres undefined), the TR-FRET ratio was 1390.

For the molecule `Cn1c(=O)cc(SCC(=O)N2CCN(C(=O)c3ccco3)CC2)c2ccccc21`, the TR-FRET ratio is 2320 (active).

In the case of `O=C(Nc1cccc(O)c1)c1ccc(C(=O)c2ccccc2)o1`, the TR-FRET ratio was 1480.

For the molecule `Fc1ccc(COc2cccc(-c3n[nH]c(=S)o3)c2)cc1`, the TR-FRET ratio was 2890 (active).

On to `Cc1ccc(S(=O)(=O)Nc2nc3ccccc3s2)cc1[N+](=O)[O-]`, for which the TR-FRET ratio is 1360.

Regarding `Cc1cccc2cc(CN(Cc3ccc4c(c3)OCO4)Cc3nnnn3C3CCCC3)c(=O)[nH]c12`, the TR-FRET ratio is 2020 (active).

Take `CCOc1ccc(N2C(=O)Nc3ccccc3C2(O)C(=O)NCc2ccco2)cc1` (centres undefined): the TR-FRET ratio was 1700.

Take `COc1ccc(Cl)cc1C(=O)NCc1cn(C)nc1C`: the TR-FRET ratio was 1670.

For `CCOC(=O)C1(Cc2cccc(OC)c2)CCN(C(C)CC(C)(C)O)CC1` (centres undefined), the TR-FRET ratio is 1480.

For the molecule `COc1ccc(C2=NN(c3nc4ccccc4s3)C(=O)C2)cc1`, the TR-FRET ratio was 1550.

Take `CC(C)OCCCNC(=O)c1ccc(C2SCC(=O)N2Cc2ccco2)cc1` (centres undefined): the TR-FRET ratio was 1510.

Regarding `COc1ccc(CN2CCCC(CNC(=O)c3ccc(F)cc3)C2)cc1OC` (centres undefined), the TR-FRET ratio is 1400.

For the molecule `CCN(C(=O)COc1cccnc1[N+](=O)[O-])C1CCS(=O)(=O)C1` (centres undefined), the TR-FRET ratio was 1550.

Consider `Cc1cc(NC(C)C)n2c(nc3ccccc32)c1C#N`, for which the TR-FRET ratio is 1630.

As for `COc1ccc(OCC(=O)Nc2nnc(-c3ccco3)s2)cc1`, the TR-FRET ratio is 2240 (active).

Take `Cc1ccccc1-c1n[nH]c(=S)n1C`: the TR-FRET ratio was 1570.

On to `Cc1cc(Cl)ccc1OCCCC(=O)NCc1ccccn1`, for which the TR-FRET ratio is 1540.

`COc1ccc(NC(=O)CSc2nc(C)cs2)cc1`: the TR-FRET ratio is 1520.

Turning to `CCN(CC)S(=O)(=O)c1ccc(N(C)Cc2cccc(OC)c2OC)nc1`, the TR-FRET ratio is 1770.

For `COc1ccc(NC(=O)COC(=O)c2ccc(NS(=O)(=O)/C=C/c3ccccc3)cc2)cc1`, the TR-FRET ratio is 1720.

As for `Cc1ccc(C)c(Cn2cnc3c(oc4ccccc43)c2=O)c1`, the TR-FRET ratio is 1620.

Consider `Cn1c(-c2sc3cc(C(F)(F)F)cnc3c2-c2ccccc2)n[nH]c1=S`, for which the TR-FRET ratio was 2810 (active).

As for `COc1cc(/C=N/N=C(\N)c2nonc2N)cc(OC)c1OC`, the TR-FRET ratio was 1490.

Turning to `c1ccc(COc2nsnc2N2CCOCC2)cc1`, the TR-FRET ratio was 1720.

Regarding `CCn1c(=O)cc(SCC(=O)NCc2ccc3c(c2)OCO3)c2ccccc21`, the TR-FRET ratio was 2130 (active).

For the molecule `Cc1ccc(C(=O)O)cc1N1C(=O)CCCC1=O`, the TR-FRET ratio was 1430.

Turning to `COc1ccc(OC)c(C(=O)CSc2nnc(-c3cccs3)o2)c1`, the TR-FRET ratio was 1750.

For the molecule `O=C(NCc1ccco1)c1cc(-c2cccnc2)nc2ccc(Cl)cc12`, the TR-FRET ratio is 1650.

As for `N#Cc1ccc(-c2ccc(F)cc2)nc1Sc1ccccc1`, the TR-FRET ratio is 1500.

In the case of `CCC(C)(C)NC(=O)/C=C/c1cc(OC)c(OC)c(S(=O)(=O)N2CCc3ccccc32)c1`, the TR-FRET ratio was 1580.

Consider `CCOC(=O)c1sc(NC(=O)CSc2nnc(-c3ccco3)o2)c(C(=O)OCC)c1C`, for which the TR-FRET ratio was 1590.

Consider `COc1ccc(Cc2nnc(NC(=O)Cc3cccs3)s2)cc1`, for which the TR-FRET ratio is 1330.

As for `Nc1nnc(SCC(=O)Nc2ccc3nc(SCC(=O)Nc4ccccc4)sc3c2)s1`, the TR-FRET ratio was 1750.

Consider `COC(=O)c1cc2n(n1)CCCNC2=O`, for which the TR-FRET ratio was 1460.

With `CCc1nnc(NS(=O)(=O)c2ccc(N=Cc3c(C)[nH]n(-c4ccc(C)cc4)c3=O)cc2)s1`, the TR-FRET ratio was 1630.

With `COc1cccc(-c2ccc(SCC(=O)N3CCN(c4ccccc4)CC3)nn2)c1`, the TR-FRET ratio was 1690.

As to `Cc1cc(N2C(=O)C(=O)/C(=C(/O)c3ccc(Cl)cc3)C2c2cccc(Br)c2)no1` (centres undefined), the TR-FRET ratio was 1980 (active).

As to `CC(C)NC(=O)CSc1ccccc1C(=O)NCc1ccc2c(c1)OCO2`, the TR-FRET ratio is 1420.

Regarding `CCN1CCC2(CCN(Cc3cn[nH]c3-c3ccc(OC)c(F)c3)C2)C1` (centres undefined), the TR-FRET ratio is 1730.

As for `CC(C)OCCCNC(=S)N1CCC(C(=O)c2ccc3c(c2)OCCO3)CC1`, the TR-FRET ratio is 1610.

As for `CCn1cc(C(=O)Nc2cc(C)ccc2C)c(=O)c2ccc(C)nc21`, the TR-FRET ratio is 1650.

With `COc1ccc(C(=O)NC2CCN(C(=S)NCCc3ccccc3)CC2)cc1`, the TR-FRET ratio is 1560.

Turning to `CCC1CCCCN1C(=S)Nc1ccc(C(C)=O)cc1` (centres undefined), the TR-FRET ratio is 1340.

Turning to `CCCCN(C(=O)c1ccc(OC(F)(F)F)cc1)c1c(N)n(CCC)c(=O)[nH]c1=O`, the TR-FRET ratio was 1420.

Regarding `CCOC(=O)N1CCC(NC(=O)COc2cc(=O)n(C)c3ccccc23)CC1`, the TR-FRET ratio was 1480.

Consider `O=C(Nc1c2c(nc3ccccc13)CCCC2)c1ccccc1Br`, for which the TR-FRET ratio was 1590.

Regarding `Cc1ccc(-c2cc(C(=O)NCc3cn(C)nc3C)c3cc(Br)ccc3n2)cc1`, the TR-FRET ratio is 2980 (active).

Regarding `CC1Cc2ccccc2N1C(=O)c1cc2sccc2n1Cc1ccccc1` (centres undefined), the TR-FRET ratio is 1970 (active).

Take `COC(=O)CN1C(=O)N/C(=C/c2ccc(OC)c(C)c2OC)C1=O`: the TR-FRET ratio was 1240.

For the molecule `Cc1nnc(SCc2cccc(Cl)c2)n(N)c1=O`, the TR-FRET ratio is 1460.

As for `Cc1nc2ccccc2n1CC(=O)N/N=C/c1cccnc1`, the TR-FRET ratio is 1640.

With `COc1ccc(C2/C(=C(/O)c3ccccc3)C(=O)C(=O)N2c2ncccn2)cc1OC` (centres undefined), the TR-FRET ratio is 1610.

`CCOC(=O)c1cc2sccc2n1Cc1ccc(C#N)cc1`: the TR-FRET ratio is 1400.

Turning to `Cc1ccc2[nH]c(=O)c(CN(CC3COCCO3)C(=O)Nc3ccccc3C)cc2c1` (centres undefined), the TR-FRET ratio was 1560.

Take `Cc1cc(C)c2c(NC(=O)C3CC3)nn(C)c2n1`: the TR-FRET ratio is 1370.

Turning to `CCOC(=O)C1CCN(C(=O)Cn2cc(C#N)c3ccccc32)CC1`, the TR-FRET ratio was 1470.

Consider `Cn1c(=O)cc(SCC(=O)N2CCCC2)c2cc(Cl)ccc21`, for which the TR-FRET ratio was 2940 (active).

For the molecule `O=C(Oc1ccccc1)Oc1ccc2c(c1)oc(=O)c1ccccc12`, the TR-FRET ratio was 2370 (active).

`CN(C)c1ccc(N/C=C/C(=O)C(F)(F)F)cc1`: the TR-FRET ratio was 2200 (active).

Turning to `Cc1ccccc1-n1nc(C)c2c1N=C1C(Cl)=CC(Cl)=CN1C2c1ccc(C(=O)O)cc1` (centres undefined), the TR-FRET ratio was 1440.

For the molecule `COc1cc(OC)cc(-c2nnc(SCC(=O)Nc3ccc(C(=O)O)cc3)s2)c1`, the TR-FRET ratio is 2010 (active).

In the case of `Cc1nc2ccccc2cc1OCc1ccc(F)cc1`, the TR-FRET ratio was 1730.

Take `COc1ccc(-c2nnco2)cc1OC`: the TR-FRET ratio is 1520.

As to `O=C(/C=C/Nc1ccccc1OC(F)(F)F)C(F)(F)F`, the TR-FRET ratio is 1490.

`Cc1ccc(S(=O)(=O)NC(C(=O)N2CCOCCOCCOCCOCC2)c2ccccc2)cc1` (centres undefined): the TR-FRET ratio was 1360.

In the case of `CCN=C1S/C(=C\c2cc(Br)ccc2OCC(=O)OCC)C(=O)N1CC`, the TR-FRET ratio was 1500.

As to `COc1ccc2c(Cl)c(-c3nnco3)sc2c1`, the TR-FRET ratio was 2130 (active).

`CCOC(=O)C1CCN(C(=O)CSc2cc(=O)n(C)c3ccccc23)CC1`: the TR-FRET ratio is 2840 (active).

As for `CC(=O)Oc1ccc2c(C)c(CC(C)O)c(=O)oc2c1` (centres undefined), the TR-FRET ratio is 1440.

Regarding `COc1ccc(OC)c(Cc2nnc(CCC(=O)NC3CCCC3)o2)c1`, the TR-FRET ratio was 1590.

Regarding `CSc1ncccc1C(=O)OCc1ccc(Br)cc1`, the TR-FRET ratio was 1680.

As to `CN(Cc1cccc2ncccc12)C(=O)CC1C(=O)NCCN1Cc1ccc(F)cc1` (centres undefined), the TR-FRET ratio is 1420.

On to `Cc1nc(-c2ccccc2)sc1-c1nc(-c2ccccc2)ncc1S(=O)(=O)c1ccccc1`, for which the TR-FRET ratio is 1980 (active).

On to `Cc1nn(CC#N)c(=O)n1N(C)c1ncc(C(F)(F)F)cc1Cl`, for which the TR-FRET ratio was 1490.

As for `CC(=O)c1ccc(S(=O)(=O)N2CCN(c3nc4c(C)c(C)ccc4cc3C#N)CC2)cc1`, the TR-FRET ratio was 2950 (active).

Source of the values: PubChem BioAssay AID1049 (The Scripps Research Institute Molecular Screening Center, 2008).
